In PubChem BioAssay:
Active and inactive are the calls of the source.

Key:
[1] = test system: Plasmodium falciparum Sir2 (PF13_0152, Sir2A); assay: Plasmodium falciparum Sir2A binding compounds – biochemical, small-molecule microarray, 635 nm fluorescence, primary screen (AID 1098); settings: fluorescence 635 nm, higher = more signal;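 also: score merges spot fluorescence intensity with its signal-to-noise ratio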
[2] = probe aDKK1 binding to arrayed compounds – biochemical, biotinylated probe, 635/667 nm fluorescence, primary screen (AID 1099); settings: small-molecule microarray, higher = more signal;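 also: score merges 667nm spot fluorescence with signal to noise across triplicate slides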
[3] = probe aCHRDL2 binding to arrayed compounds – biochemical, biotinylated probe, 635/667 nm fluorescence, primary screen (AID 1100); settings: small-molecule microarray, higher = more signal
[4] = change in splice reporter luminescence, either direction, cell-based, HEK293, spliceosome inhibition project, primary screen (AID 1101); settings: HEK293 splicing luciferase reporter, 24 h, higher = more signal, called active from +8 up or from −8 down;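 also: HEK293 cells carrying a splicing-competent luciferase reporter gene; test concentration not given here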
[5] = biological target: Fibroblast growth factor 10 (Homo sapiens) (UniProt O15520); assay: compounds binding fibroblast growth factor 10 – biochemical, small-molecule microarray, 635 nm fluorescence, primary screen (AID 1102); settings: FGF10 binding, fluorescence 635 nm, higher = more signal
[6] = test system: glycogen synthase kinase-3 (GSK3A per assay name; protocol says GSK3B); assay: compounds binding glycogen synthase kinase-3 – biochemical, small-molecule microarray, 635 nm fluorescence, GSK3A, primary screen (AID 1103); settings: fluorescence 635 nm, higher = more signal; also: the record names both GSK3A and GSK3B
[7] = biological target: Epidermal growth factor receptor (Homo sapiens) (UniProt P00533); assay: compounds binding epidermal growth factor receptor – biochemical, small-molecule microarray, 635 nm fluorescence, primary screen (AID 1104); settings: EGFR binding, higher = more signal;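 also: score merges 667 nm emission intensity with spot signal to noise over triplicate slides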
[8] = biological target: Follistatin-related protein 3 (Homo sapiens) (UniProt O95633); assay: compounds binding follistatin-related protein 3 – biochemical, small-molecule microarray, 635 nm fluorescence, primary screen (AID 1105); settings: FSTL3 binding, higher = more signal;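 also: score merges emission near 667 nm and signal to noise per printed spot across three slides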
[9] = biological target: Dickkopf-related protein 1 (Homo sapiens) (UniProt O94907); assay: small molecules binding DKK1 protein – biochemical, small-molecule microarray, 635 nm fluorescence scan, primary screen (AID 1106); settings: higher = more signal;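 also: score merges emission near 667 nm with signal to noise over three replicate slides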
[10] = test system: Inhibin beta A chain (activin A); assay: small molecules binding activin A – biochemical, small-molecule microarray, 635 nm fluorescence scan, primary screen (AID 1107); settings: INHBA, higher = more signal;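 also: mouse activin A protein probed at 4.33 µg/mL on printed slides; score merges bound-protein fluorescence near 667 nm with spot signal-to-noise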
[11] = test system: Human papillomavirus type 1a protein E7 (residues 44-93); assay: small molecules binding HPV E7 44-93 – biochemical, small-molecule microarray, residues 44-93, 635 nm fluorescence, primary screen (AID 1108); settings: fluorescence 635 nm, higher = more signal;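 also: E7 fragment applied at 1 µg/mL in TBST for 1 h at 4 C; score combines spot fluorescence with its signal to noise ratio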
[12] = hepatitis C replication reporter changes, two-sided – Huh7 cells, luciferase reporter, HCV replication inhibitor project, primary screen (AID 1109); settings: Huh7 HCV replicon luciferase reporter, 48 h; higher = more signal;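 also: huh7 hepatoma cells harbouring a luciferase neomycin HCV replicon reporter; luciferase luminescence as measure of HCV replicon replication; test concentration not given here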
[13] = biological target: Left-right determination factor 2 (Homo sapiens) (UniProt O00292); assay: small molecules binding LEFTY2 protein – biochemical, small-molecule microarray, 635 nm fluorescence scan, primary screen (AID 1110); settings: higher = more signal
[14] = biological target: Calmodulin-1 (Homo sapiens) (UniProt P0DP23); assay: small molecules binding calmodulin-1 with EGTA – biochemical, small-molecule microarray, Cy5-labelled CALM1, profiling panel (AID 1111); settings: Cy5-CALM1 binding fluorescence, higher = more signal;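 also: labelled calmodulin applied in Tris saline Tween buffer holding calcium plus EGTA and DTT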
[15] = biological target: Calmodulin-1 (Homo sapiens) (UniProt P0DP23); assay: small molecules binding Ca-loaded calmodulin-1 – biochemical, small-molecule microarray, Cy5-labelled CALM1, plus calcium, artefact control for SMM control-protein annotation, profiling panel (AID 1112); settings: Cy5-CALM1 binding fluorescence, higher = more signal;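 also: score merges spot fluorescence with signal to noise from triplicate slides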
[16] = probe aWnt5a binding to arrayed compounds – biochemical, biotinylated probe, 635/667 nm fluorescence, primary screen (AID 1113); settings: small-molecule microarray, higher = more signal;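 also: score merges 667 nm fluorescence intensity with signal-to-noise per printed feature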
[17] = probe aShh binding to arrayed compounds – biochemical, biotinylated probe, 635/667 nm fluorescence, primary screen (AID 1114); settings: small-molecule microarray, higher = more signal;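 also: probe is biotin-labelled aShh protein from a stem cell growth factor screen; measures binding of labelled protein to compounds printed on the slide; score merges feature fluorescence at 667 nm with signal-to-noise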
[18] = probe aNog binding to arrayed compounds – biochemical, biotinylated probe, 635/667 nm fluorescence, primary screen (AID 1115); settings: small-molecule microarray, higher = more signal;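 also: probe is biotinylated aNog protein used at 0.15 µg/mL for 1 h at 4 C; z-score combines 667 nm fluorescence of each spot with its signal to noise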
[19] = biological target: Torsin-1A-interacting protein 1 (Homo sapiens) (UniProt Q5JTV8); assay: compound microarray binding of lysate hLAP1 – cell lysate, small-molecule microarray, COS7 lysate, 635/667 nm fluorescence, primary screen (AID 1116); settings: 635 nm fluorescence, higher = more signal
[20] = biological target: Alpha-bungarotoxin (Bungarus multicinctus) (UniProt P60615); assay: compounds binding labelled alpha-BTX control protein – biochemical, small-molecule microarray, Alexa647 label, 635/667 nm fluorescence, artefact control for SMM control protein annotation, profiling panel (AID 1117); settings: alpha-BTX-A647 binding fluorescence, higher = more signal
Chain of Alpha-bungarotoxin (Bungarus multicinctus) (P60615 whole entry, looked up): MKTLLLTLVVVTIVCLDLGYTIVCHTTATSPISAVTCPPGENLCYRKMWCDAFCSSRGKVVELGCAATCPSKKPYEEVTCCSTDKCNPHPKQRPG

Chain of Left-right determination factor 2 (Homo sapiens) (O00292 whole entry, looked up): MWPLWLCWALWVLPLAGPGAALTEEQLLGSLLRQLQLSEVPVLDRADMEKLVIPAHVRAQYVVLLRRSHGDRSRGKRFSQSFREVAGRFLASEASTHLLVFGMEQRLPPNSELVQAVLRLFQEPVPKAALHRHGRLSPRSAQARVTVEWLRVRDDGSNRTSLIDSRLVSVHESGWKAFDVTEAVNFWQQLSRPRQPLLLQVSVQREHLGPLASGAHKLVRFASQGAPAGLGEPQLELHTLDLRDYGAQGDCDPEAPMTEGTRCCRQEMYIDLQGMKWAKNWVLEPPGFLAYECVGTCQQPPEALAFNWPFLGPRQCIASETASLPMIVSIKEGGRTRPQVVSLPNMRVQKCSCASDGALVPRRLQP
Chain of Epidermal growth factor receptor (Homo sapiens) (P00533 whole entry, looked up): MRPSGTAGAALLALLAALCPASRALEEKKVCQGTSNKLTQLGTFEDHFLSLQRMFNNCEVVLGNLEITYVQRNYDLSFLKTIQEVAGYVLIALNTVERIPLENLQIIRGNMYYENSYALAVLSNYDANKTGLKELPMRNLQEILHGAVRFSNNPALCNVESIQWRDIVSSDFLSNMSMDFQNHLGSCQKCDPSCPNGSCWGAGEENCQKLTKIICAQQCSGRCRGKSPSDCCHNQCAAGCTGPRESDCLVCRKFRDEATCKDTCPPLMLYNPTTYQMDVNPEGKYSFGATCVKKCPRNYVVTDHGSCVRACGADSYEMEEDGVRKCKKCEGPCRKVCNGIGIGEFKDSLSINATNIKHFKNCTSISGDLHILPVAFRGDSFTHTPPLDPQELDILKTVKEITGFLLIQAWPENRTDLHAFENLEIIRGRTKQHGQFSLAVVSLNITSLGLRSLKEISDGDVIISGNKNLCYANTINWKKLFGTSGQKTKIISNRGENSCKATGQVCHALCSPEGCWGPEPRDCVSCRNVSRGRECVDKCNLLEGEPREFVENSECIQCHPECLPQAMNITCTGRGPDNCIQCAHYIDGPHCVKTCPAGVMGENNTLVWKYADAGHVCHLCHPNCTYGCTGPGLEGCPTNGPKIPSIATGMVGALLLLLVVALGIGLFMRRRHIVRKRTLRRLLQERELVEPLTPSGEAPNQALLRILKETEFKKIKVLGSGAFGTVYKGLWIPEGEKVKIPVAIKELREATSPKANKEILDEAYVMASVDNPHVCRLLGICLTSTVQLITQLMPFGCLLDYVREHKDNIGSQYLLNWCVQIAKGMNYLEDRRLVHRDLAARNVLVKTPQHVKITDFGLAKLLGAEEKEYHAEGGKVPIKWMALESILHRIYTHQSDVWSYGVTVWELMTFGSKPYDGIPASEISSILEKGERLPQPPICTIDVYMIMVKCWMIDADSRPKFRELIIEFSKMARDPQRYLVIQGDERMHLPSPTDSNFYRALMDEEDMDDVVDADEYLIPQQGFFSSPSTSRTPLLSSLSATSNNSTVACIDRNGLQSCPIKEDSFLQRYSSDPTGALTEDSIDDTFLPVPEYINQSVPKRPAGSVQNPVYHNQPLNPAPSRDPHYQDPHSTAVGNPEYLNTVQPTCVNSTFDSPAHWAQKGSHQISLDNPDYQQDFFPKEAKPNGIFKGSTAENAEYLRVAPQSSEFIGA
Chain of Dickkopf-related protein 1 (Homo sapiens) (O94907 whole entry, looked up): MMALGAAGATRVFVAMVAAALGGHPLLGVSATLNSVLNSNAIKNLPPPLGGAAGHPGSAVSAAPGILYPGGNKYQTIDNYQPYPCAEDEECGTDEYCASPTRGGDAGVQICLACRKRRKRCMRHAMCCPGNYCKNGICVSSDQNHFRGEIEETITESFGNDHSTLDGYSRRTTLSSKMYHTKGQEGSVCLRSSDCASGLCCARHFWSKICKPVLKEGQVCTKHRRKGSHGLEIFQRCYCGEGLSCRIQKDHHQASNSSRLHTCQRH
Chain of Fibroblast growth factor 10 (Homo sapiens) (O15520 whole entry, looked up): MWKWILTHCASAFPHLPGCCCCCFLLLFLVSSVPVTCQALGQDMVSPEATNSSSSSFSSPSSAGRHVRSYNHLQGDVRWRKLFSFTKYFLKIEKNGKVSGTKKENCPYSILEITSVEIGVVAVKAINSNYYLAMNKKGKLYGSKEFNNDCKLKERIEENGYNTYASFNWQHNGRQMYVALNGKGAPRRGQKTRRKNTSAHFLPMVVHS
Chain of Torsin-1A-interacting protein 1 (Homo sapiens) (Q5JTV8 whole entry, looked up): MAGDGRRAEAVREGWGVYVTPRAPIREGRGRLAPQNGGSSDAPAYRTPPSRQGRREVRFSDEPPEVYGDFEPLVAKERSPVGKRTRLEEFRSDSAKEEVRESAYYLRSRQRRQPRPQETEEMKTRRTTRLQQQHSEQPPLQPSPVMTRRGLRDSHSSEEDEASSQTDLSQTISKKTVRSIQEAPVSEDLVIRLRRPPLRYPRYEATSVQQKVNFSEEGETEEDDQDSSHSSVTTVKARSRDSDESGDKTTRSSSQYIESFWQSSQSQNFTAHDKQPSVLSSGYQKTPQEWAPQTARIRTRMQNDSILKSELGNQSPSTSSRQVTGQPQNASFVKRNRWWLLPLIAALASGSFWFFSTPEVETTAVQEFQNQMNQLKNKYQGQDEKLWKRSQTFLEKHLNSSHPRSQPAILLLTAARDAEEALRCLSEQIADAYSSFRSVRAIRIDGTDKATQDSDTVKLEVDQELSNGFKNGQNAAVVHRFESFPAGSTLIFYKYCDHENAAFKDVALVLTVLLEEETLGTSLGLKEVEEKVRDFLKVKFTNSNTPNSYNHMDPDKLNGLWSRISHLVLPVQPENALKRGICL
Chain of Follistatin-related protein 3 (Homo sapiens) (O95633 whole entry, looked up): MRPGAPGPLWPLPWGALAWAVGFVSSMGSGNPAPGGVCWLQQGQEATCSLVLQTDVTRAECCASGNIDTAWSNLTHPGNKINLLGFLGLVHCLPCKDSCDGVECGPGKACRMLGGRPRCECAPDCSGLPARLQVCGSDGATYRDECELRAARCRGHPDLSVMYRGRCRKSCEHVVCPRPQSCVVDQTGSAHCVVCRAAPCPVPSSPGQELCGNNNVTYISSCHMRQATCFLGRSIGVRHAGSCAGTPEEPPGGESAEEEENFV

SMILES | composite z-score [1] | composite z-score [2] | composite z-score [3] | z-score [4] | composite z-score [5] | composite z-score [6] | composite z-score [7] | composite z-score [8] | composite z-score [9] | composite z-score [10] | composite z-score [11] | z-score [12] | composite z-score [13] | composite z-score [14] | composite z-score [15] | composite z-score [16] | composite z-score [17] | composite z-score [18] | composite z-score [19] | composite z-score [20]
COC(=O)c1c(CC[C@@H](CO)NC(=O)N[C@H](Cn2cc(Cc3ccccc3)nn2)C(C)C)oc(C(C)=O)c1C(=O)OC | 0.751 | -0.195 | -0.457 | -0.781 (inactive) | 1.16 | 0.544 | -0.172 | 0.678 | 0.857 | 0.509 | 0.712 | -0.0084 | 0.637 | -0.279 | -0.573 | -0.18 | 0.288 | -0.143 | 0.223 | 0.882
Cc1ccc(S[C@]2(C(=O)NCC(C)C)CC(=O)N(Cc3cc(C(F)(F)F)cc(C(F)(F)F)c3)[C@@H]2c2ccc(CO)cc2I)cc1 | -0.313 | 0.75 | 1.39 | -0.0957 (inactive) | -0.755 | -1.16 | -1.78 | -0.615 | -2.14 | 0.923 | 0.133 | -1.01 | -2.48 | -0.571 | 0.0903 | -0.166 | 0.108 | 0.225 | 0.116 | -1.05
COc1ccc([Si](C)(C)[C@H]2[C@H](CC(=O)N3CCC[C@H]3CO)O[C@@]3(C(=O)N(Cc4cccc(N5C(=O)c6cccc7cccc5c67)c4)c4ccccc43)[C@@H]2C)cc1 | 1.45 | -0.109 | -0.098 | 0.685 (inactive) | 1.29 | 0.483 | 0.761 | 1.25 | 0.892 | 0.459 | 1.34 | -3.12 | 0.758 | 0.681 | -0.0975 | 0.0775 | -0.196 | 1.02 | 0.582 | 1.56
C=C(COC)/C(=C/C[C@H](OC(=O)c1ccncc1)c1ccc(OCCO)cc1)c1cnc2ccccc2c1 | 1.24 | 0.159 | -0.106 | -1.02 (inactive) | 1.36 | 1.07 | 1.26 | 1.55 | 1.01 | 1.61 | 1.46 | -1.63 | 1.07 | 0.447 | -0.669 | 0.0328 | 0.171 | -0.456 | 0.78 | 2.8
COC(=O)[C@@]1(Cc2ccc(F)cc2)[C@H]2c3cc(C(=O)N4CCCC4)n(Cc4ccc(C)o4)c3C[C@H]2CN1C(=O)c1ccccc1 | 1.55 | 0.72 | 1.02 | 3.29 (inactive) | 1.08 | 0.899 | 0.0358 | 0.596 | -0.177 | 0.87 | 1.4 | -2.32 | -0.699 | 1.48 | 0.558 | 0.319 | 0.862 | -0.632 | 0.11 | 0.948
C=CCOC(=O)[C@@H]1[C@H]2C(=O)O[C@H](c3ccccc3)[C@H](c3ccccc3)N2[C@H](c2ccc(OCCOC(=O)[C@@H]3C[C@@H]4C(=O)N[C@@H](CCCC[N+](C)(C)C)C(=O)N4[C@@H]3c3cccc(OCCO)c3)cc2)[C@@]12C(=O)Nc1ccc(I)cc12 | 1.09 | 0.0616 | 0.0011 | -0.874 (inactive) | 0.591 | 1.19 | 0.779 | 1.25 | 0.985 | 0.195 | 0.741 | -2.48 | 0.692 | 1.02 | 0.0416 | -0.0512 | -0.0146 | 0.886 | 0.897 | 1.59
NCCCCCNC(=O)[C@@H]1C[C@@H]2C(=O)NCC(=O)N2[C@@H]1c1ccc(O)cc1 | 1.15 | -0.0246 | -0.128 | -0.0882 (inactive) | 1.49 | 1.32 | -0.318 | 1.22 | 1.63 | 0.294 | 1.37 | 0.358 | 1.3 | 0.957 | 0.281 | -0.008 | -0.138 | -0.036 | 0.855 | 1.15
COc1ccc(C(=O)Nc2ccc(CN3C(=O)[C@@]4(O[C@@H](CCO)[C@H]([Si](C)(C)c5ccc(OC)cc5)[C@H]4C)c4ccccc43)cc2)cc1 | 1.32 | 0.381 | 0.47 | -3.19 (inactive) | 0.793 | 1.1 | 0.65 | 1.45 | 1.04 | 1.39 | 0.908 | -5.15 | 0.861 | 0.0404 | -0.608 | 0.0367 | -0.0146 | 0.0395 | 1.12 | 0.643
O=C1c2ccccc2[C@](Cc2ccccc2I)(C(=O)NC2CC2)[C@H](c2ccc(CO)cc2)N1C1CCCCC1 | 1.19 | -0.809 | -0.589 | -0.578 (inactive) | 0.724 | 1.33 | 0.543 | 1.05 | 0.529 | 0.435 | 1.46 | -1.62 | 0.272 | 0.675 | 0.0028 | -0.176 | -0.421 | -0.0067 | 0.547 | 1.38
C=CCNC(=O)[C@H]1[C@@H]2C(=O)O[C@@H](c3ccccc3)[C@@H](c3ccccc3)N2[C@@H](c2ccc(O)cc2)[C@]12C(=O)N(C(=O)OCCOC)c1ccc(C#CCNC(N)=O)cc12 | 0.867 | 0.297 | 0.537 | 0.481 (inactive) | 0.855 | 1.11 | 0.157 | 0.999 | 0.936 | 0.969 | 0.863 | -0.767 | 1.01 | -0.0456 | 0.143 | 0.0077 | -0.0769 | 0.0989 | 0.585 | 1.07
CN1C(=O)C2C=CC(C(O)c3ccc(I)cc3)N(N3CCCCC3)C2C1=O (stereo not given) | 1.36 | 0.382 | 1.21 | 1.18 (inactive) | 1.07 | 0.354 | 0.396 | 1.34 | -0.147 | 0.72 | 1.43 | -0.435 | 0.0759 | 1.64 | 0.219 | 0.0599 | 0.184 | 1.34 | 1.19 | 1.22
